Data taken from PubChem BioAssay AID1159580 (chemical genetic matrix, 2015).
“And” between values parts separate entries of the source, which are not always exact repeats. Identical values can stand only once. The whole screen tested about 5,500 compounds, of which about 2,000 (36%) were called active. Inconclusive results (about 18%) are left out. Rule as the data show it: active = normalized growth mostly below about 0.91 (no sharp cut-off); inconclusive = no clear call, values can overlap the other calls; inactive = mostly above about 0.92. Some of the results follow.

Assay: chemical genetic growth profiling, strain panel (AID 1159580);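 also: tested at 20 µM; growth read once vehicle control cultures reached saturation at 30 °C; 1 = growth at the plate median or of vehicle wells; lower values mean less growth of the strain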
Settings: S. cerevisiae deletion strains, growth OD
[1] = locus YAL040C, strain CLN3, active compounds read low
[2] = locus YDR150W, strain NUM1, active compounds read low
[3] = locus YER002W, strain NOP16, active compounds read low
[4] = locus YNL175C, strain NOP13, active compounds read low
[5] = locus YNL197C, strain WHI3, active compounds read low
[6] = locus YNL224C, strain SQS1, active compounds read low
[7] = locus YOR083W, strain WHI5 (second series), active compounds read low
[8] = locus YPL055C, strain LGE1, active compounds read low

Measured: normalized growth

CCCCCCCCCCCCCC(=O)O[C@@H]1[C@@H](C)[C@@]2(O)[C@@H](C=C(CO)C[C@@]3(O)C(=O)C(C)=C[C@@H]23)C2C(C)(C)[C@@]21OC(C)=O (some centres not stated)
inactive: [1] 0.977 | locus YCL061C, strain MRC1 (second series), active compounds read low 0.992 | [2] 0.999 | locus YDR363W, strain ESC2, active compounds read low 0.999 | [3] 0.985 | locus YGR078C, strain PAC10, active compounds read low 0.972 | locus YNL128W, strain TEP1, active compounds read low 1.01 | [4] 1.01 | [5] 1.02 | [6] 1.01 | locus YNL322C, strain KRE1, active compounds read low 1 | [7] 1.01 | [8] 1.06 | locus YPL241C, strain CIN2, active compounds read low 0.997

Clc1cccc(Cl)c1NC1=NCCN1
inactive: locus YAL021C, strain ccr4, active compounds read low 0.973 | locus YAL026C, strain drs2, active compounds read low 1.01 | locus YAL030W, strain snc1, active compounds read low 0.993 | [1] 0.999 | locus YBL061C, strain skt5, active compounds read low 0.972 | locus YBR009C, strain hhf1, active compounds read low 1 | locus YBR021W, strain FUR4, active compounds read low 1.03 | locus YBR023C, strain chs3, active compounds read low 0.983 | locus YBR171W, strain sec66, active compounds read low 0.977 | locus YBR229C, strain ROT2, active compounds read low 0.999 | locus YBR231C, strain swc5, active compounds read low 0.998 | locus YBR279W, strain paf1, active compounds read low 1.01 | locus YCL011C, strain gbp2, active compounds read low 0.96 | locus YCL016C, strain dcc1, active compounds read low 0.962 | locus YCL029C, strain bik1, active compounds read low 1.02 | locus YCL061C, strain MRC1, active compounds read low 0.989 | locus YCL069W, strain vba3, active compounds read low 0.991 | locus YCR088W, strain abp1, active compounds read low 0.992 | locus YDL005C, strain med2, active compounds read low 0.996 | locus YDL035C, strain GPR1, active compounds read low 1.02 | locus YDL040C, strain nat1, active compounds read low 1.01 | locus YDL074C, strain BRE1, active compounds read low 1.03 | locus YDL101C, strain DUN1, active compounds read low 1.02 | locus YDL134C, strain PPH21, active compounds read low 1.01 | locus YDL185W, strain tfp1, active compounds read low 1.01 | locus YDL192W, strain arf1, active compounds read low 1.02 | locus YDR001C, strain nth1, active compounds read low 0.972 | locus YDR069C, strain doa4, active compounds read low 0.992 | locus YDR101C, strain arx1, active compounds read low 1.03 | locus YDR137W, strain rgp1, active compounds read low 0.959 | [2] 1.01 | locus YDR159W, strain sac3, active compounds read low 1.01 | locus YDR162C, strain NBP2, active compounds read low 1.01 | locus YDR195W, strain ref2 0.994 | locus YDR297W, strain sur2, active compounds read low 0.98 | locus YDR318W, strain mcm21, active compounds read low 1.02 | locus YDR334W, strain swr1, active compounds read low 0.954 | locus YDR335W, strain msn5, active compounds read low 0.973 | locus YDR388W, active compounds read low 1.01 | locus YDR392W, strain spt3, active compounds read low 0.904 | locus YDR502C, strain sam2, active compounds read low 1.03 | locus YEL003W, strain gim4, active compounds read low 0.984 | locus YEL037C, strain rad23, active compounds read low 0.999 | locus YEL061C, strain CIN8 (second series), active compounds read low 0.988 | locus YEL061C, strain CIN8, active compounds read low 1.01 | [3] 0.99 | locus YER015W, strain faa2, active compounds read low 1 | locus YER016W, strain bim1, active compounds read low 0.996 | locus YER110C, active compounds read low 1.02 | locus YER111C, strain swi4, active compounds read low 0.993 | locus YER155C, strain BEM2 (second series), active compounds read low 1 | locus YER155C, strain BEM2, active compounds read low 1.01 | locus YER167W, strain BCK2, active compounds read low 1.01 | locus YFR010W, strain ubp6, active compounds read low 0.998 | locus YGL078C, strain dbp3, active compounds read low 1.03 | locus YGL086W, strain mad1, active compounds read low 1.06 | locus YGL167C, strain pmr1, active compounds read low 0.991 | locus YGL173C, strain kem1, active compounds read low 0.985 | locus YGL227W, strain vid30, active compounds read low 0.992 | locus YGL240W, strain doc1, active compounds read low 0.995 | locus YGL248W, strain PDE1, active compounds read low 1.03 | locus YGL253W, strain hxk2, active compounds read low 0.963 | locus YGR135W, strain pre9, active compounds read low 1.04 | locus YGR229C, strain SMI1, active compounds read low 0.992 | locus YGR252W, strain gcn5, active compounds read low 1.05 | locus YHR013C, strain ard1, active compounds read low 0.965 | locus YHR027C, strain rpn1, active compounds read low 0.98 | locus YHR030C, strain SLT2, active compounds read low 1.01 and 0.969 | locus YHR079C, strain IRE1 (second series), active compounds read low 1.02 | locus YHR079C, strain IRE1, active compounds read low 0.98 | locus YHR094C, strain hxt1, active compounds read low 1.02 | locus YHR129C, strain ARP1, active compounds read low 1.01 | locus YHR142W, strain chs7, active compounds read low 0.932 | locus YHR200W, strain rpn10, active compounds read low 1.02 | locus YIL066C, strain RNR3, active compounds read low 1.01 | locus YIL073C, strain SPO22, active compounds read low 1.07 | locus YIL125W, strain kgd1, active compounds read low 1.02 | locus YIR030C, strain dcg1, active compounds read low 1.01 | locus YJL092W, strain hpr5, active compounds read low 0.994 | locus YJL095W, strain BCK1 (second series), active compounds read low 0.983 | locus YJL095W, strain BCK1, active compounds read low 1.04 and 0.975 | locus YJL115W, strain asf1, active compounds read low 0.969 | locus YJL129C, strain trk1, active compounds read low 0.97 | locus YJL134W, strain LCB3, active compounds read low 1.01 | locus YJL154C, strain vps35, active compounds read low 0.972 | locus YJL164C, strain tpk1, active compounds read low 0.996 | locus YJL166W, strain qcr8, active compounds read low 0.953 | locus YJL168C, strain set2, active compounds read low 1.02 | locus YJL187C, strain SWE1 (second series), active compounds read low 1.03 | locus YJL187C, strain SWE1, active compounds read low 1 | locus YJR043C, strain POL32, active compounds read low 1.03 | locus YJR066W, strain TOR1, active compounds read low 0.996 | locus YJR075W, strain HOC1, active compounds read low 1.01 | locus YKL009W, strain mrt4, active compounds read low 1.02 | locus YKL068W, active compounds read low 1 | locus YKL085W, strain MDH1 (second series), active compounds read low 1.06 | locus YKL085W, strain MDH1, active compounds read low 1.06 | locus YKL160W, strain elf1, active compounds read low 0.951 | locus YKL190W, strain CNB1, active compounds read low 1.01 | locus YKR001C, strain vps1, active compounds read low 1.01 | locus YKR026C, strain gcn3, active compounds read low 0.986 | locus YKR091W, strain srl3, active compounds read low 0.982 | locus YLL001W, strain dnm1, active compounds read low 0.933 | locus YLL026W, active compounds read low 0.986 | locus YLL041C, strain sdh2, active compounds read low 1 | locus YLR027C, strain aat2, active compounds read low 1.01 | locus YLR039C, strain RIC1, active compounds read low 1.01 | locus YLR058C, strain SHM2, active compounds read low 1.02 | locus YLR102C, strain apc9, active compounds read low 1.01 | locus YLR113W, strain HOG1, active compounds read low 0.951 | locus YLR221C, strain rsa3, active compounds read low 0.944 | locus YLR258W, strain gsy2, active compounds read low 0.985 | locus YLR262C, strain YPT6 (second series), active compounds read low 0.974 | locus YLR262C, strain YPT6, active compounds read low 0.982 | locus YLR268W, strain sec22, active compounds read low 1.02 | locus YLR320W, strain mms22, active compounds read low 0.944 | locus YLR330W, strain CHS5, active compounds read low 1.01 | locus YLR342W, strain FKS1 (second series), active compounds read low 1.01 | locus YLR342W, strain FKS1, active compounds read low 0.995 | locus YLR357W, strain rsc2, active compounds read low 0.974 | locus YLR370C, strain arc18, active compounds read low 0.968 | locus YLR371W, strain rom2, active compounds read low 1.01 | locus YLR384C, strain iki3, active compounds read low 0.988 | locus YLR418C, strain cdc73, active compounds read low 1.05 | locus YML016C, strain PPZ1, active compounds read low 1 | locus YML032C, strain rad52, active compounds read low 1.02 | locus YML120C, strain ndi1, active compounds read low 0.941 | locus YML124C, strain tub3, active compounds read low 1.01 | locus YMR058W, strain fet3, active compounds read low 0.99 | locus YMR078C, strain ctf18, active compounds read low 1.01 | locus YMR125W, strain sto1, active compounds read low 0.958 | locus YMR129W, active compounds read low 0.999 | locus YMR205C, strain PFK2, active compounds read low 0.947 | locus YMR223W, strain ubp8, active compounds read low 1.04 | locus YMR231W, strain pep5, active compounds read low 0.999 | locus YMR263W, strain SAP30, active compounds read low 0.988 | locus YMR307W, strain GAS1, active compounds read low 1.09 | locus YNL067W, strain RPL9B, active compounds read low 1.05 | locus YNL071W, strain lat1, active compounds read low 0.993 | [4] 1.01 | locus YNL183C, strain NPR1, active compounds read low 0.926 | [5] 0.999 | locus YNL209W, strain ssb2, active compounds read low 0.991 | [6] 1 | locus YNL233W, strain BNI4, active compounds read low 1.02 | locus YNL248C, strain rpa49, active compounds read low 0.995 | locus YNL250W, strain rad50, active compounds read low 1.02 | locus YNL271C, strain bni1, active compounds read low 1.02 | locus YNL298W, strain CLA4, active compounds read low 1.02 | locus YNL307C, strain MCK1, active compounds read low 1.02 | locus YNL322C, strain KRE1 (second series), active compounds read low 0.982 | locus YNR049C, strain mso1, active compounds read low 0.981 | locus YNR052C, strain pop2, active compounds read low 1.02 | locus YOL006C, strain TOP1, active compounds read low 1.18 | locus YOL012C, strain htz1 0.754 | locus YOL147C, strain pex11, active compounds read low 1.02 | locus YOR001W, strain rrp6, active compounds read low 1.04 | locus YOR061W, strain CKA2, active compounds read low 1.01 | locus YOR069W, strain VPS5, active compounds read low 1.01 | locus YOR070C, strain gyp1, active compounds read low 0.996 | locus YOR080W, strain dia2, active compounds read low 0.979 | [7] 0.997 | locus YOR083W, strain WHI5, active compounds read low 0.957 | locus YOR106W, strain vam3, active compounds read low 0.944 | locus YOR136W, strain idh2, active compounds read low 1.03 | locus YOR144C, strain elg1, active compounds read low 1.01 | locus YOR184W, strain ser1, active compounds read low 1.03 | locus YOR231W, strain MKK1, active compounds read low 0.989 | locus YOR265W, strain rbl2, active compounds read low 1 | locus YOR270C, strain vph1, active compounds read low 0.939 | locus YOR290C, strain snf2, active compounds read low 0.939 | locus YOR316C, strain cot1, active compounds read low 1.02 | locus YPL051W, strain arl3, active compounds read low 0.991 | [8] 1.04 | locus YPL078C, strain atp4, active compounds read low 0.954 | locus YPL106C, strain sse1, active compounds read low 0.94 | locus YPL240C, strain hsp82, active compounds read low 1 | locus YPL256C, strain CLN2, active compounds read low 0.993 | locus YPR119W, strain clb2, active compounds read low 1.02 | locus YPR141C, strain kar3, active compounds read low 1.01 | locus YPR163C, strain tif3, active compounds read low 1.01 | locus YPR167C, strain met16, active compounds read low 1.01 | strain wtn01, active compounds read low 1.04
